24 molecules from ChEMBL document CHEMBL5308504, “Tm Shift (DSF) assay results for EUbOPEN Chemogenomics Library” (2023) can be followed below.

Molecules are shown by their SMILES. Values joined by “and” are separate entries in the source; they are usually repeats but may differ in a detail not shown here. Equal entries are not always repeated.

What all share (settings): Compound concentration 20.0 uM, Protein concentration 2.0 uM, Result type QC Liability
For assay [1], the target named is Tyrosine-protein kinase ABL1 (Homo sapiens) (UniProt P00519).
Sequence of Tyrosine-protein kinase ABL1 (Homo sapiens) (P00519 whole entry): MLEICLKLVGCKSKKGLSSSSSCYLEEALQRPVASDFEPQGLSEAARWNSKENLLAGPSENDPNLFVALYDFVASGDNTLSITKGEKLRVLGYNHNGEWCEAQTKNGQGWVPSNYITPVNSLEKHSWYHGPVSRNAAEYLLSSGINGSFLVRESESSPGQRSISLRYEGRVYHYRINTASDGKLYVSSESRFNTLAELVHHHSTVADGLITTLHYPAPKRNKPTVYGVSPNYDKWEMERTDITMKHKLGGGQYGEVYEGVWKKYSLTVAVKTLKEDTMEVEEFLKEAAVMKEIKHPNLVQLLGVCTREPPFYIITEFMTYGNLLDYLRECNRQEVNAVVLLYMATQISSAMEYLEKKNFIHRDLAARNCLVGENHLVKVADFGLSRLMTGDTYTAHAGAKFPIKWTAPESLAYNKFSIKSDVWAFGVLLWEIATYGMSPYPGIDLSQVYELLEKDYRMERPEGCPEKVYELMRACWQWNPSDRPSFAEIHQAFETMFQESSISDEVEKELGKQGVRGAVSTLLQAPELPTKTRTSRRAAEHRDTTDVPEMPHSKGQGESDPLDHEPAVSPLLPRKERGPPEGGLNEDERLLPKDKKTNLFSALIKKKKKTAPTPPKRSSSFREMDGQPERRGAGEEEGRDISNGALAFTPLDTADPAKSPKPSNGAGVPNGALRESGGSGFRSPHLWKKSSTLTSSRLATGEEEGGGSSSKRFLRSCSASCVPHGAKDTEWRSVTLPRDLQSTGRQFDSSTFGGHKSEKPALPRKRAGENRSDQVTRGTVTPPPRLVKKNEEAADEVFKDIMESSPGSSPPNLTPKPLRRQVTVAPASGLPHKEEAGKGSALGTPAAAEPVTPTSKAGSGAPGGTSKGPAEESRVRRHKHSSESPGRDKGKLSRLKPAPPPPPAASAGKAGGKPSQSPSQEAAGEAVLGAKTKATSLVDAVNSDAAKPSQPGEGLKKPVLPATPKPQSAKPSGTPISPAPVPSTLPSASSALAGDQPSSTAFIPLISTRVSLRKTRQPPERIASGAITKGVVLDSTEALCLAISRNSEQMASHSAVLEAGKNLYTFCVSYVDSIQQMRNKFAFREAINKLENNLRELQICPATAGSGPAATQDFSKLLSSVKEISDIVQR
Assay [2] has as its target Cyclin-dependent kinase 2 (Homo sapiens) (UniProt P24941).
Assay [3] has as its target Casein kinase I isoform delta (Homo sapiens) (UniProt P48730).
Assay [4] has as its target Glycogen synthase kinase-3 beta (Homo sapiens) (UniProt P49841).
Assay [5] addresses Mitogen-activated protein kinase 1 (Homo sapiens) (UniProt P28482).
Assay [6] has as its target T1, Aurora kinase A (Homo sapiens) (UniProt O14965).
T1 sequence (whole entry): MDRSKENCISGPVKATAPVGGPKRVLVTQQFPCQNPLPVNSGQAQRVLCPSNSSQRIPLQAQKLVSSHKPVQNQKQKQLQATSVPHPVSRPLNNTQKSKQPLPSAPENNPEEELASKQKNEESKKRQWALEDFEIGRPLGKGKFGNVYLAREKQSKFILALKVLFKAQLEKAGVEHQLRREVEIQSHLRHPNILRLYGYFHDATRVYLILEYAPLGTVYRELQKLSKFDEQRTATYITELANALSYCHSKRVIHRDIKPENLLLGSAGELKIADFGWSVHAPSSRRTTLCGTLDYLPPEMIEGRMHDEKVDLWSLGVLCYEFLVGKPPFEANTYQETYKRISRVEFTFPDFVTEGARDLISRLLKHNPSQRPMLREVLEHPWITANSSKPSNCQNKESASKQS

Sequence of Casein kinase I isoform delta (Homo sapiens) (P48730 whole entry, looked up, canonical isoform): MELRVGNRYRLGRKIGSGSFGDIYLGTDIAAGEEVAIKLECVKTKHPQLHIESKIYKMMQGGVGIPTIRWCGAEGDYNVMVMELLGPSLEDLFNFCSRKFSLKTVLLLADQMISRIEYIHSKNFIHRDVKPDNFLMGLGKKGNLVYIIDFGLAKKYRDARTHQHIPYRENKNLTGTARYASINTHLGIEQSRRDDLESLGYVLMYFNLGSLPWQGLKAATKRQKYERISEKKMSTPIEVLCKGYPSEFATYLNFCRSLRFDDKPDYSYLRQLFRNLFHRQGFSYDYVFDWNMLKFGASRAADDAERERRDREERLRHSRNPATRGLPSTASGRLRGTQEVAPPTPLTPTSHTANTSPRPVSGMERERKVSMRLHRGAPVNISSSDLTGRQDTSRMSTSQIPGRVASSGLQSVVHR
Sequence of Mitogen-activated protein kinase 1 (Homo sapiens) (P28482 whole entry): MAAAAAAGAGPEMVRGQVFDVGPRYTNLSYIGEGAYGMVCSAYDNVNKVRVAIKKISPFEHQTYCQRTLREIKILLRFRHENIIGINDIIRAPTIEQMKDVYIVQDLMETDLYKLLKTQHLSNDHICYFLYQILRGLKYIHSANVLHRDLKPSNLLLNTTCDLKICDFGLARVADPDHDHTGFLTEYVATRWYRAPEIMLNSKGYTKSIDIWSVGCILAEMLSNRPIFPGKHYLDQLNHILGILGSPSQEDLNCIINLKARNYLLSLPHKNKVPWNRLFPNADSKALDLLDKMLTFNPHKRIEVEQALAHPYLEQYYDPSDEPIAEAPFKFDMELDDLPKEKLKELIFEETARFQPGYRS
Sequence of Glycogen synthase kinase-3 beta (Homo sapiens) (P49841 whole entry, looked up): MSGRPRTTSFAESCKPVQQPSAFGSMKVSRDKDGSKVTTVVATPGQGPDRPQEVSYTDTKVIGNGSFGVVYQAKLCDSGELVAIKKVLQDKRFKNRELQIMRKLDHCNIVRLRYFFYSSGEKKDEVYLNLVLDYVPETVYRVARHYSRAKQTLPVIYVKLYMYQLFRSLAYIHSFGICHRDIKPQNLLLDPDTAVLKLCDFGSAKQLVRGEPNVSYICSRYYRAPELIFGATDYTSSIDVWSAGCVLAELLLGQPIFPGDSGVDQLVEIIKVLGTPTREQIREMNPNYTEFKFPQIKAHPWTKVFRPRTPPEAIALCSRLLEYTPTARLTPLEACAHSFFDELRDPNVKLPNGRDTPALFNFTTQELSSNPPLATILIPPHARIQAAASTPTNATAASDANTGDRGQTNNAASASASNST

What is called ΔTm is the change in melting temperature against a reference sample. Take `CC(C)c1nc2c(c3c1[C@@H](c1ccc(C(F)(F)F)cc1)OC31CCOCC1)[C@@H](O)CC(C)(C)C2`: the ΔTm is -0.41 °C in assay [1]; 0.52 °C in assay [2]; 0.25 °C in assay [3]; -1.28 °C in assay [4]; -0.13 °C in assay [5]; -0.38 °C in assay [6].
Regarding `Cc1nn(-c2ccccc2)c(Nc2ccccc2C(=O)O)c1-c1cc2nccnc2c(F)c1F`, the shift in melting temperature (ΔTm) was -0.68 °C in assay [1]; 0.56 °C in assay [2]; 0.22 °C in assay [3]; 1 °C in assay [4]; 0.47 °C in assay [5]; 0.69 °C in assay [6].
On to `CCCCNc1ncc2c(-c3ccc(CN4CCN(C)CC4)cc3)cn([C@H]3CC[C@H](O)CC3)c2n1`, for which the ΔTm in assay [1] stood at 11.7 °C; in assay [2], 5.95 °C; in assay [3] it was 2.72 °C; in assay [4], 4.8 °C; in assay [5], 0.43 °C; in assay [6], 13.5 °C.
In the case of `Nc1ncnc2c1c(COc1cccc(Cl)c1)nn2C1CCOCC1`, the ΔTm in assay [1] was 1.95 °C; in assay [2], 0.26 °C; in assay [3], 3.79 °C; in assay [4], 0.11 °C; in assay [5], 0.21 °C; in assay [6], -4.79 °C.
Take `CCNC(=O)c1ccc2c(c1)NC(=O)/C2=C(\Nc1ccc(CN(C)C)cc1)c1ccccc1`: the ΔTm is 3.61 °C and 1.55 °C in assay [1]; 0.83 °C and 0.42 °C in assay [2]; 0.37 °C and -0.02 °C in assay [3]; 0.19 °C and -0.61 °C in assay [4]; 0.2 °C and 0.17 °C in assay [5]; 1.4 °C and 0 °C in assay [6].
Take `COc1cc(-c2cn[nH]c2)ccc1C(=O)Nc1ccc2c(c1)CCNCC2`: the thermal shift (ΔTm) is 0.96 °C in assay [1]; 0.47 °C in assay [2]; 0.7 °C in assay [3]; -0.7 °C in assay [4]; 0.38 °C in assay [5]; 0.13 °C in assay [6].
Take `CC[C@H](Nc1c(C#N)c(-c2ccc(-c3cccc(C)c3F)cc2)nc2cnccc12)C(=O)O`: the ΔTm in assay [1] is 1.4 °C; in assay [2] it was -0.67 °C; in assay [3], -0.79 °C; in assay [4] it was -0.59 °C; in assay [5] it was -0.11 °C; in assay [6] it was 2.03 °C.
As to `Nc1ncnc2c1ccn2[C@@H]1O[C@H]([C@@H](O)c2ccccc2)[C@@H](O)[C@H]1O`, the ΔTm is 0.21 °C in assay [1]; 0.7 °C in assay [2]; 0.65 °C in assay [3]; -0.88 °C in assay [4]; 0.25 °C in assay [5]; -1.22 °C in assay [6].
Take `Cc1ccc(NC(=O)c2ccc(CN3CC[C@H](N(C)C)C3)c(C(F)(F)F)c2)cc1Nc1nccc(-c2cncnc2)n1`: the ΔTm in assay [1] stood at 17.6 °C; in assay [2], 0.7 °C; in assay [3] it was 0.73 °C; in assay [4] it was 0.08 °C; in assay [5], 0.9 °C; in assay [6], 0.26 °C.
On to `C=CC[C@@H]1/C=C(\C)C[C@H](C)C[C@H](OC)[C@H]2O[C@@](O)(C(=O)C(=O)N3CCCC[C@H]3C(=O)O[C@H](/C(C)=C/[C@@H]3CC[C@@H](O)[C@H](OC)C3)[C@H](C)[C@@H](O)CC1=O)[C@H](C)C[C@@H]2OC`, for which the ΔTm in assay [1] is -0.14 °C; in assay [2] it was -0.14 °C; in assay [3] it was -0.31 °C; in assay [4] it was 0.01 °C; in assay [5], -1.81 °C; in assay [6], -0.2 °C.
Take `CC(C)Oc1ccc(Cc2ccc(NC3=NCCN3)cc2)cc1`: the ΔTm in assay [1] was 0.13 °C; in assay [2], 0.19 °C; in assay [3], -0.09 °C; in assay [4] it was -0.57 °C; in assay [5] it was -0.5 °C; in assay [6], -0.48 °C.
`CC(=O)Nc1c(F)cc(C(=O)N[C@H]2CC[C@H](O)CC2)cc1O[C@@H](C)c1ccccc1`: the ΔTm in assay [1] is 0.21 °C; in assay [2], 0.97 °C; in assay [3] it was -0.03 °C; in assay [4], -0.82 °C; in assay [5] it was 0.43 °C; in assay [6], -0.15 °C.
For the molecule `Clc1cccc(Nc2nccc(NCCCN3CCOCC3)n2)c1`, the ΔTm stood at 1.3 °C in assay [1]; 1.43 °C in assay [2]; 0.64 °C in assay [3]; 5.39 °C in assay [4]; 0.32 °C in assay [5]; 2.47 °C in assay [6].
Consider `CNC(=O)c1cccc(-c2ccc3c(N4CCOC[C@@H]4C)nc(N4CCOC[C@@H]4C)nc3n2)c1`, for which the ΔTm in assay [1] was found to be 0.83 °C; in assay [2], 0.33 °C; in assay [3] it was 0.36 °C; in assay [4], 0.51 °C; in assay [5], 0 °C; in assay [6], 0.91 °C.
For `O=C1CCCc2[nH]c(-c3ccnc(NCC4CC4)c3)c(Nc3ccccc3)c21`, the ΔTm was -0.41 °C in assay [1]; 0.46 °C in assay [2]; 3.16 °C in assay [3]; 1.37 °C in assay [4]; -0.73 °C in assay [5]; 0.11 °C in assay [6].
As to `COCCCS(=O)(=O)c1cc(C)c(-c2ccc(F)c3c2CC[C@H]3Oc2ccc3c(c2)OC[C@H]3CC(=O)O)c(C)c1`, the ΔTm was 0.43 °C in assay [1]; 0 °C in assay [2]; 0.06 °C in assay [3]; 0 °C in assay [4]; 0 °C in assay [5]; -0.86 °C in assay [6].
Take `c1ccc(C2CCN(c3cnc4c(N5CCOCC5)nccn34)CC2)cc1`: the ΔTm in assay [1] was 0.01 °C; in assay [2], 0.19 °C; in assay [3], 0.18 °C; in assay [4], -0.6 °C; in assay [5], 0.57 °C; in assay [6] it was -0.14 °C.
Regarding `CCCCc1c(-c2ccccc2)nc(N)nc1-c1ccc(OCc2ccccc2)c(F)c1F`, the thermal shift (ΔTm) in assay [1] is -0.08 °C; in assay [2] it was -0.31 °C; in assay [3], -3.97 °C; in assay [4], -3.51 °C; in assay [5], 0 °C; in assay [6] it was -1.37 °C.
`CCN(C(=O)c1cc(F)ccc1Oc1cncnc1N1CC2(CCN(C[C@H]3CC[C@H](NS(=O)(=O)CC)CC3)CC2)C1)C(C)C`: the ΔTm is 0.01 °C in assay [1]; 0.94 °C in assay [2]; -0.25 °C in assay [3]; -0.47 °C in assay [4]; 0.35 °C in assay [5]; -1.01 °C in assay [6].
Take `C#Cc1cnc2[nH]cc(-c3cccc4c3CCN4C(=O)[C@@H]3CCCN3C#N)c2c1`: the thermal shift (ΔTm) was determined as 5.17 °C in assay [1]; 1.31 °C in assay [2]; 2.51 °C in assay [3]; 2.99 °C in assay [4]; 0.55 °C in assay [5]; 4.94 °C in assay [6].
Regarding `O=C(O)CCCCN(CCc1ccccc1OCc1ccc(CCc2ccccc2)cc1)Cc1ccc(C(=O)O)cc1`, the ΔTm in assay [1] is -0.26 °C; in assay [2] it was 0.13 °C; in assay [3] it was -0.05 °C; in assay [4], -0.16 °C; in assay [5], -0.08 °C; in assay [6], -0.23 °C.
Turning to `CCC(=O)N[C@H]1CC[C@@H](C(=O)N(C)c2ccc(-c3nc4ccccc4o3)cc2)C1`, the ΔTm in assay [1] was 0.73 °C; in assay [2] it was 0.83 °C; in assay [3], 0.61 °C; in assay [4], -0.48 °C; in assay [5], 0.13 °C; in assay [6], 0.03 °C.
`CC(C=CC1=C(C)CCCC1(C)C)=CC=CC(C)=CC(=O)O`: the thermal shift (ΔTm) is 0.39 °C in assay [1]; 0.25 °C in assay [2]; 0.93 °C in assay [3]; -0.56 °C in assay [4]; 0.1 °C in assay [5]; -3.01 °C in assay [6].
As to `C=CC(=O)Nc1ccc(C(=O)Nc2[nH]nc3c2CN(C(=O)N[C@H](CN(C)C)c2ccccc2)C3(C)C)cc1`, the ΔTm in assay [1] was 4.89 °C; in assay [2], 3.53 °C; in assay [3], 1.06 °C; in assay [4], 6.48 °C; in assay [5], 6.56 °C; in assay [6], 7.89 °C.
